For four compounds, outcome and AC50 results are on record in PubChem BioAssay (EPA / NIEHS).

Experiment [1] is described as follows: ATG_M_06_XSP2: Attagene TRANS-FACTORIAL Multi-Species (XSP2) HepG2 Assay for M06 Transcription Factor (Internal Marker) (AID 2283811).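 Further: hits are increases in signal above the DMSO baseline.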 In a few lines:
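HepG2, multiplexed reporter transfection; 24 h dosing; AR stimulated with 3 nM 6-alpha-fluorotestosterone + 1.5 nM norgestrel; RNA → RT-PCR → 6-FAM primer extension → HpaI → CE. Positive direction vs DMSO.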

Experiment [2] has as its system turtle Estrogen Receptor (ERa), gene 101933533. The experiment in a line: ATG_trERa_XSP2: Attagene TRANS-FACTORIAL Multi-Species (XSP2) HepG2 Assay for turtle Estrogen Receptor (ERa) (AID 2283812).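 Further: human HepG2 liver cells transiently expressing turtle ERa-Gal4 chimeric receptor; actives raise reporter signal above DMSO so AC50 reflects agonist activity.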 In a few lines: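 HepG2 cells transiently transfected with GAL4-UAS reporter units expressing turtle ERa-Gal4 chimera. Reporter mRNA measured after 24 h dosing by RT-PCR, fluorescent labelling and capillary electrophoresis; gain of signal fitted versus DMSO.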

Experiment [3] concerns the target Estrogen receptor beta (Homo sapiens) (UniProt Q92731). Briefly: ATG_hERb_XSP2: Attagene TRANS-FACTORIAL Multi-Species (XSP2) HepG2 Assay for human Estrogen Receptor (ERb) (AID 2283813).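 Further: actives raise reporter mRNA above DMSO so AC50 reflects agonist induction.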 A digest of the protocol: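 HepG2 cells transiently transfected with GAL4-UAS reporter units and chimeric human ERb-Gal4, 24 h exposure. Reporter mRNA quantified by RT-PCR with FAM labelling, HpaI digestion and capillary electrophoresis; gain of signal versus DMSO.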

Experiment [4] has as its target GAL4 Transcription Factor (Internal Marker), GAL4 (gene 855828) (UniProt P04386). Briefly: ATG_GAL4_XSP2: Attagene TRANS-FACTORIAL Multi-Species (XSP2) HepG2 Assay for GAL4 Transcription Factor (Internal Marker) (AID 2283814).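 Further: GAL4 reporter mRNA background control in MRTU transfected cells not a receptor target.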 In a few lines:
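HepG2 cells transiently transfected with GAL4-UAS reporter units, stimulated with 3 nM 6-alpha-fluorotestosterone plus 1.5 nM norgestrel, dosed 24 h. Reporter mRNA by RT-PCR/capillary electrophoresis; gain-of-signal fit versus DMSO, background control.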

The target of experiment [5] is zebrafish Estrogen Receptor (ER1), esr1 (gene 259252) (UniProt P57717). Briefly: ATG_zfER1_XSP2: Attagene TRANS-FACTORIAL Multi-Species (XSP2) HepG2 Assay for zebrafish Estrogen Receptor (ER1) (AID 2283816). A digest of the protocol: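 HepG2 cells transiently transfected with a GAL4-UAS reporter and a chimeric zebrafish ER1-Gal4 construct, dosed 24 h. Reporter mRNA quantified by RT-PCR, labelling, HpaI digestion and capillary electrophoresis, relative to DMSO.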

Experiment [6] addresses chicken Estrogen Receptor (ERa), ESR1 (gene 396099) (UniProt P06212). Briefly: ATG_chERa_XSP2: Attagene TRANS-FACTORIAL Multi-Species (XSP2) HepG2 Assay for chicken Estrogen Receptor (ERa) (AID 2283817).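 Further: actives raise reporter signal above DMSO so AC50 reflects ER activation.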 A digest of the protocol:
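Transient MRTU transfection of HepG2 → 24 h chemical dosing → TriZol RNA, oligo(dT) RT → PCR, 6-FAM primer extension, HpaI digest → CE quantitation of chicken ERa-Gal4-driven reporter mRNA. Positive direction vs DMSO.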

Experiment [7] relates to zebrafish Estrogen Receptor (ER2a), gene 317734. The experiment in a line: ATG_zfER2a_XSP2: Attagene TRANS-FACTORIAL Multi-Species (XSP2) HepG2 Assay for zebrafish Estrogen Receptor (ER2a) (AID 2283818).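 Further: hits raise reporter mRNA so AC50 reflects activation of zebrafish ER2a.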 In a few lines:
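HepG2 cells transiently transfected with GAL4-UAS reporter units and chimeric zebrafish ER2a-Gal4, exposed 24 h; medium contains 3 nM 6-alpha-fluorotestosterone and 1.5 nM norgestrel. Reporter mRNA quantified by RT-PCR, HpaI digestion, capillary electrophoresis; gain versus DMSO.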

Experiment [8] has as its system frog Estrogen Receptor (ER), gene 398734. Briefly: ATG_frER1_XSP2: Attagene TRANS-FACTORIAL Multi-Species (XSP2) HepG2 Assay for frog Estrogen Receptor (ER) (AID 2283821).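 Further: hits raise reporter mRNA above DMSO baseline so potency means agonist or activator.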 In a few lines:
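Steps: transfect HepG2 with multiple reporter transcription units; treat with chemical for 24 h; isolate RNA, reverse-transcribe, PCR-amplify, label with 6-FAM, digest with HpaI; resolve fragments by capillary electrophoresis. Signal is scored against DMSO.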

Experiment [9] has as its system zebrafish Estrogen Receptor (ER2b), gene 317733. Briefly: ATG_zfER2b_XSP2: Attagene TRANS-FACTORIAL Multi-Species (XSP2) HepG2 Assay for zebrafish Estrogen Receptor (ER2b) (AID 2283823).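 Further: fitted upward as reporter gain over DMSO so potency reflects activation.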 In a few lines: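 In this multiplexed trans-activation format, HepG2 cells expressing exogenous NR-Gal4 fusions drive GAL4-UAS reporters. Exposure lasts 24 h, and reporter mRNA induction is read by RT-PCR with capillary electrophoresis detection.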

The subject of experiment [10] is zebrafish Androgen Receptor (AR), gene 100005148. The experiment in a line: ATG_zfAR_XSP2: Attagene TRANS-FACTORIAL Multi-Species (XSP2) HepG2 Assay for zebrafish Androgen Receptor (AR) (AID 2283825).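 Further: hits raise reporter mRNA above DMSO so AC50 reflects agonist-type gain.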 In a few lines:
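Zebrafish AR–GAL4 chimera transiently expressed with GAL4-UAS reporter in HepG2 cells, co-stimulated with 3 nM 6-alpha-fluorotestosterone and 1.5 nM norgestrel; 24 h dosing, reporter mRNA read by RT-PCR/capillary electrophoresis versus DMSO.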

The target in experiment [11] is Estrogen receptor (Homo sapiens) (UniProt P03372). The experiment in a line: ATG_hERa_XSP2: Attagene TRANS-FACTORIAL Multi-Species (XSP2) HepG2 Assay for human Estrogen Receptor (ERa) (AID 2283827). A digest of the protocol:
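HepG2 cells transiently transfected with multiplexed GAL4-UAS reporters driven by chimeric receptor-Gal4 proteins, dosed 24 h with 3 nM 6-alpha-fluorotestosterone and 1.5 nM norgestrel present. Reporter mRNA by RT-PCR and capillary electrophoresis; gain-of-signal fit versus DMSO.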

Experiment [12] concerns frog Estrogen Receptor (ER2), gene 100174814. The experiment in a line: ATG_frER2_XSP2: Attagene TRANS-FACTORIAL Multi-Species (XSP2) HepG2 Assay for frog Estrogen Receptor (ER2) (AID 2283828). A digest of the protocol:
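Multiplexed transactivation in HepG2: frog estrogen receptor fused to Gal4 drives a UAS reporter. Signal is reporter mRNA after 24 h treatment.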

The target in experiment [13] is Peroxisome proliferator-activated receptor gamma (Homo sapiens) (UniProt P37231). The experiment in a line: ATG_hPPARg_XSP2: Attagene TRANS-FACTORIAL Multi-Species (XSP2) HepG2 Assay for human Peroxisome Proliferator-activated Receptor gamma (PPARg) (AID 2283829).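 Further: actives raise reporter mRNA above DMSO so AC50 reflects PPARg activation.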 A digest of the protocol:
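Multiplexed transactivation in transfected HepG2 liver cells. Gal4-chimeric receptor activity reported as induced reporter transcript after 24 h.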

In experiment [14] the target is mouse Peroxisome Proliferator-activated Receptor gamma (PPARg), Pparg (gene 19016) (UniProt P37238). Briefly: ATG_mPPARg_XSP2: Attagene TRANS-FACTORIAL Multi-Species (XSP2) HepG2 Assay for mouse Peroxisome Proliferator-activated Receptor gamma (PPARg) (AID 2283830).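 Further: hits are gains in reporter mRNA above DMSO so AC50 marks activation.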 A digest of the protocol: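 HepG2 cells transiently transfected with GAL4-UAS reporter units for chimeric NR-Gal4 proteins including mouse PPARg, exposed 24 h; medium contained 3 nM 6-alpha-fluorotestosterone and 1.5 nM norgestrel. Reporter mRNA quantified by RT-PCR, HpaI digestion and capillary electrophoresis, vs DMSO.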

Experiment [15] has as its target zebrafish Thyroid Hormone Receptor alpha (TRa), thraa (gene 30670) (UniProt Q98867). The experiment in a line: ATG_zfTRa_XSP2: Attagene TRANS-FACTORIAL Multi-Species (XSP1) HepG2 Assay for zebrafish Thyroid Hormone Receptor alpha (TRa) (AID 2283832).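 Further: actives raise zebrafish TRa-Gal4 reporter transcript above DMSO baseline.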 In a few lines: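 Transient transfection of human HepG2 with GAL4-UAS reporter units, then 24 h chemical treatment. RNA isolated, reverse-transcribed, PCR-amplified, FAM-labelled, HpaI-digested and run on capillary electrophoresis. Gain-of-signal relative to DMSO.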

In experiment [16] the test system is turtle Androgen Receptor (AR), gene 101947425. The experiment in a line: ATG_trAR_XSP2: Attagene TRANS-FACTORIAL Multi-Species (XSP2) HepG2 Assay for turtle Androgen Receptor (AR) (AID 2283815).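 On AC50: potency for gain of reporter signal meaning activation above DMSO baseline.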 In a few lines: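 HepG2 cells transiently transfected with GAL4-UAS reporter units for chimeric NR-Gal4 receptors; 24 h dosing in presence of 3 nM 6-alpha-fluorotestosterone and 1.5 nM norgestrel. Reporter mRNA by RT-PCR and capillary electrophoresis, gain of signal versus DMSO.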

Experiment [17] has as its system chicken Androgen Receptor (AR), gene 422165. Briefly: ATG_chAR_XSP2: Attagene TRANS-FACTORIAL Multi-Species (XSP2) HepG2 Assay for chicken Androgen Receptor (AR) (AID 2283819).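 Further: hits raise reporter mRNA above DMSO so potency is for activation.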 In a few lines:
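HepG2 cells transiently transfected with chicken AR–GAL4 chimeric reporter constructs, stimulated with 3 nM 6-alpha-fluorotestosterone plus 1.5 nM norgestrel, dosed 24 h. Reporter mRNA quantified by RT-PCR and capillary electrophoresis; gain of signal fitted versus DMSO.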

For experiment [18], the system named is frog Androgen Receptor (AR), gene 399456. Briefly: ATG_frAR_XSP2: Attagene TRANS-FACTORIAL Multi-Species (XSP2) HepG2 Assay for frog Androgen Receptor (AR) (AID 2283824).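 Further: actives raise reporter signal above DMSO so AC50 reflects agonist-like induction.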 A digest of the protocol:
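HepG2 cells transiently transfected with GAL4-UAS reporter units and frog (Xenopus laevis) AR-Gal4 chimera; reporter mRNA measured 24 h after dosing by RT-PCR and capillary electrophoresis. Gain of signal fitted relative to DMSO baseline.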

Experiment [19] is described as follows: ATG_M_19_XSP2: Attagene TRANS-FACTORIAL Multi-Species (XSP2) HepG2 Assay for M32 Transcription Factor (Internal Marker) (AID 2283822). In a few lines:
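Internal background marker in a multi-species nuclear receptor TRANS panel: transfected HepG2 cells exposed 24 h, with 3 nM 6-alpha-fluorotestosterone and 1.5 nM norgestrel present. Readout is RT-PCR of reporter transcripts resolved by capillary electrophoresis, gain-of-signal versus DMSO.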

Where “and” joins values, the source holds several entries; their conditions need not be identical. Equal values may be shown once. Results filed as inconclusive are left out. The source holds several records for some structures; these can differ, active in one and inactive in another. Calls of active or inactive are those of the source. How the source made its calls: active means hit-call score of the fitted dose curve at least 0.9, where 1 is the maximum; inconclusive means response in the unintended direction; inactive means score below 0.9.

Chain of Estrogen receptor beta (Homo sapiens) (Q92731 whole entry, looked up, the tested form may be a part): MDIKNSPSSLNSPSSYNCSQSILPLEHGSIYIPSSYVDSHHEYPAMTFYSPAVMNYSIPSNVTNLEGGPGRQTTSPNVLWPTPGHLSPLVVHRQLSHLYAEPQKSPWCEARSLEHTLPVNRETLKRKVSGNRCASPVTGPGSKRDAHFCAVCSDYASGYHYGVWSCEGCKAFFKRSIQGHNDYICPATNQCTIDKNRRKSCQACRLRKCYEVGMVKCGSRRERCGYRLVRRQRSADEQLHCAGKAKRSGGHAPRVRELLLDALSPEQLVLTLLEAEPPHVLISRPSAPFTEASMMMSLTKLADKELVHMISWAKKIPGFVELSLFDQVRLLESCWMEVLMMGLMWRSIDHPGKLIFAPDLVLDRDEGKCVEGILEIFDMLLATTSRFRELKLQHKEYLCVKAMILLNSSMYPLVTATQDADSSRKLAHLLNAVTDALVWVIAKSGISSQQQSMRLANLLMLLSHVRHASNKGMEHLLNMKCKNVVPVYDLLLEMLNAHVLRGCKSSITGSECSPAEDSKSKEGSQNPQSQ
Chain of mouse Peroxisome Proliferator-activated Receptor gamma (PPARg), Pparg (gene 19016) (P37238 whole entry, looked up, the tested form may be a part): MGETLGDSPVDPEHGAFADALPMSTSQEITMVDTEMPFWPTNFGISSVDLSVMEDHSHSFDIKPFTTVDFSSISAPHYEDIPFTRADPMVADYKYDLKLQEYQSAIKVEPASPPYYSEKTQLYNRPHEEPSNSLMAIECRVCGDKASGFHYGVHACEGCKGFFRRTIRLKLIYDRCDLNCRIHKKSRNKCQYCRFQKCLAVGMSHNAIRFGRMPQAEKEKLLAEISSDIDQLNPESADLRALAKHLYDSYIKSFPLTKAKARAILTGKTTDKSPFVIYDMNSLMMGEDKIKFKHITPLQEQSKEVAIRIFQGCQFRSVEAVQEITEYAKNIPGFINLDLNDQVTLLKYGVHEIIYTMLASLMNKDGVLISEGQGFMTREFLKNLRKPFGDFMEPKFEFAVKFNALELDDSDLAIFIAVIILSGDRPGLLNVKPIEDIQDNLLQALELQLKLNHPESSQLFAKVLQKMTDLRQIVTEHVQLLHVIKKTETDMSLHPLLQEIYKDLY
Chain of zebrafish Thyroid Hormone Receptor alpha (TRa), thraa (gene 30670) (Q98867 whole entry, looked up, the tested form may be a part): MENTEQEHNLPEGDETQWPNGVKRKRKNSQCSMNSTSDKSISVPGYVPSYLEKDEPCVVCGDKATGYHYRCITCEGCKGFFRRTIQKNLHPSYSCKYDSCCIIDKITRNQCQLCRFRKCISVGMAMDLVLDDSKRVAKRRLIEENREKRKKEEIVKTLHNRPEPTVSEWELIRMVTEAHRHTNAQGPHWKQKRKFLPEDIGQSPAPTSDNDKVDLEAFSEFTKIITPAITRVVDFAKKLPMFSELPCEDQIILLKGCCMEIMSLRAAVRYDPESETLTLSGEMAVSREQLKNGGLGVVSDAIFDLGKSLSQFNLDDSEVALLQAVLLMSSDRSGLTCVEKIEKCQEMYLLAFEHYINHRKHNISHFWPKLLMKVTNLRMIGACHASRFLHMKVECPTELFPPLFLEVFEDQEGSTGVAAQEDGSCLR
Chain of Peroxisome proliferator-activated receptor gamma (Homo sapiens) (P37231 whole entry, looked up, the tested form may be a part): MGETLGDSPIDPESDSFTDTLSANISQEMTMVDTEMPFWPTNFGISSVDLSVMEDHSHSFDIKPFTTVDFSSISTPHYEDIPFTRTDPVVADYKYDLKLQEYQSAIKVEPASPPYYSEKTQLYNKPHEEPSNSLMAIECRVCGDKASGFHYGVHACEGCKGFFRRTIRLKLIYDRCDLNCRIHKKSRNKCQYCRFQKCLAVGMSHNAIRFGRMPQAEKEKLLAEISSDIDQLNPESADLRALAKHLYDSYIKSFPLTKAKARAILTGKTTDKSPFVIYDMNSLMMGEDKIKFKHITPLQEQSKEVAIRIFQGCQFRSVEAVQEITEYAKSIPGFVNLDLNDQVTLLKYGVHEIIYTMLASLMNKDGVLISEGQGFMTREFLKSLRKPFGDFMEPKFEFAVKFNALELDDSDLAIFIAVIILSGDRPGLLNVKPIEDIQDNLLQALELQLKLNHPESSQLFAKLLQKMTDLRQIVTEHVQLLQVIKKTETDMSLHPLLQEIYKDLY
Chain of Estrogen receptor (Homo sapiens) (P03372 whole entry, looked up, the tested form may be a part): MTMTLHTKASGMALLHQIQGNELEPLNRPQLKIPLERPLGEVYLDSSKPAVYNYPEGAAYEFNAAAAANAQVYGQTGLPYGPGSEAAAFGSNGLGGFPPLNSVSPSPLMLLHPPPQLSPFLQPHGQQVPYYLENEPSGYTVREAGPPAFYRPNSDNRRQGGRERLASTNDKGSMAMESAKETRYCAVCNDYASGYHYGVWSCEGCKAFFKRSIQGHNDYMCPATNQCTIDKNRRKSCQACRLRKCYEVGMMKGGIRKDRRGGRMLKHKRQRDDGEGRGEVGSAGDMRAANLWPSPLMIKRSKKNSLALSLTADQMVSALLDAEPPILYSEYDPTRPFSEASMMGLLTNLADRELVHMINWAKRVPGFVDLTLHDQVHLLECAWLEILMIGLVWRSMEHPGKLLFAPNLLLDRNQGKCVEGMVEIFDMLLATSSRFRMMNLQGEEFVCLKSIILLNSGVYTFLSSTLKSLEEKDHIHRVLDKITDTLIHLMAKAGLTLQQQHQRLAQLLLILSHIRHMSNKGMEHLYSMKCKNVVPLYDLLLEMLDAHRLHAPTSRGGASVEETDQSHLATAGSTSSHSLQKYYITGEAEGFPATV
Chain of GAL4 Transcription Factor (Internal Marker), GAL4 (gene 855828) (P04386 whole entry, looked up, the tested form may be a part): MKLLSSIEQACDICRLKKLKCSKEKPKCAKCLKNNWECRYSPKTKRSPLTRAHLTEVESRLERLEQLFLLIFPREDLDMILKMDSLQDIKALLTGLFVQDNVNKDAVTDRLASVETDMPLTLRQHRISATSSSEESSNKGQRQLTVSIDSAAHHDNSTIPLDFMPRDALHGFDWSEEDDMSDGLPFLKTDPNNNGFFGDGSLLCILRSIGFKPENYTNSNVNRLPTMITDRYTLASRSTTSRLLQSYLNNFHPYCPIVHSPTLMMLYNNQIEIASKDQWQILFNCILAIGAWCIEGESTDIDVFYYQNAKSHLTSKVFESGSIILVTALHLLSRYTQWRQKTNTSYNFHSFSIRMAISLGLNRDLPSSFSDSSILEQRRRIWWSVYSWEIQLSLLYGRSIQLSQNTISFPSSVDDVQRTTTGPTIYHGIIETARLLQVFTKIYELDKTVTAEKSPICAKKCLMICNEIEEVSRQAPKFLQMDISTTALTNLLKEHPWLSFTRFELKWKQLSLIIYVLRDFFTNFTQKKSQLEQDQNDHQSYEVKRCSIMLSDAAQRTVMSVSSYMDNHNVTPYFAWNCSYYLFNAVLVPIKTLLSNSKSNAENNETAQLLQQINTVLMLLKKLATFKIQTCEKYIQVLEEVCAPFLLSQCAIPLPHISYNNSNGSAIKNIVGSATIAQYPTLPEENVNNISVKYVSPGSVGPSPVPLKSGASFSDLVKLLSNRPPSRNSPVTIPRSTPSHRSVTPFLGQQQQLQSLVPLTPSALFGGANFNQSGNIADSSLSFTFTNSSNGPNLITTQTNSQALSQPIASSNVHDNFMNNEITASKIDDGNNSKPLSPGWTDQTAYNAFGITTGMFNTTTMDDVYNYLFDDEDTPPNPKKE
Chain of chicken Estrogen Receptor (ERa), ESR1 (gene 396099) (P06212 whole entry, looked up, the tested form may be a part): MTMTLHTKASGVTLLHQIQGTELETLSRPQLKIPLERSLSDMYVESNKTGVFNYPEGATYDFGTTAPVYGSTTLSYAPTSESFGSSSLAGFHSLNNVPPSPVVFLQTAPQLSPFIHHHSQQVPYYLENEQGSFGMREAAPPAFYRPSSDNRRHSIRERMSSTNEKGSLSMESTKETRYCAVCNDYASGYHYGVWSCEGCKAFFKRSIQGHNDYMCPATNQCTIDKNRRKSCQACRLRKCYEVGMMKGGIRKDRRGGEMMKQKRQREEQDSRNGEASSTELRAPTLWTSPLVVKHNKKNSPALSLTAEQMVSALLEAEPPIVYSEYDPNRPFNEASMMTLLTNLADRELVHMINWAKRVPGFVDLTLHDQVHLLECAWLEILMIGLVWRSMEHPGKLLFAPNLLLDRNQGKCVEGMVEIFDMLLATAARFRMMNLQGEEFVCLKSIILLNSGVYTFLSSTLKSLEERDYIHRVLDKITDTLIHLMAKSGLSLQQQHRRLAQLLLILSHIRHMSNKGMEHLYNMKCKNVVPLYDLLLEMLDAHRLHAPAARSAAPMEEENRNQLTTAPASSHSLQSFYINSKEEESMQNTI
Chain of zebrafish Estrogen Receptor (ER1), esr1 (gene 259252) (P57717 whole entry, looked up, the tested form may be a part): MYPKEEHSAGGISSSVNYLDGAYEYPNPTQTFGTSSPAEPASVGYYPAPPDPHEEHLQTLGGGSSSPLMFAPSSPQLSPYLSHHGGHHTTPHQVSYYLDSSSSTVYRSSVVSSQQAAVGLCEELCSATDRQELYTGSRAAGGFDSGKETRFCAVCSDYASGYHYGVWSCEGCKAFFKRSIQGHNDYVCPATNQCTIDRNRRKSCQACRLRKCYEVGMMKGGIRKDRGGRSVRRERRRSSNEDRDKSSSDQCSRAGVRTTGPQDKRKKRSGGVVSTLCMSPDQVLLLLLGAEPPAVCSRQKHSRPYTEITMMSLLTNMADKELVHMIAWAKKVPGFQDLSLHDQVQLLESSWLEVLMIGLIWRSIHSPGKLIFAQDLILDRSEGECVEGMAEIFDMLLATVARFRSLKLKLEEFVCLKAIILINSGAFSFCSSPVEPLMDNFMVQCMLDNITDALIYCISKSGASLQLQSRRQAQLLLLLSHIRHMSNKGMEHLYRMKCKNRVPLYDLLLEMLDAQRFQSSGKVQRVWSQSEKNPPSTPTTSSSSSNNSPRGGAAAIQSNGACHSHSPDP

On to `CCCCCCCCCCCCc1ccc(O)cc1`, for which the compound was classed as inactive in [1], in experiment [3], in experiment [4], in experiment [7], in experiment [10] and in experiment [13]. Also, the call in experiment [14] and in experiment [15] was inactive. The AC50 was 327 nM (active) and 57.8 nM (active) in experiment [2]; 470 nM (active) in experiment [5]; 526 nM (active) and 135 nM (active) in experiment [6]; 274 nM (active) and 44 nM (active) in experiment [8]; 377 nM (active) and 126 nM (active) in [9]; 546 nM (active) and 167 nM (active) in [11]. The concentration at half-maximal activity (AC50) in [12] is 610 nM (active) and 239 nM (active).

`COc1ccc(-c2coc3cc(O)cc(O)c3c2=O)cc1`: the compound was called inactive in experiment [1], in [18], in experiment [13], in [14] and in [15]. In addition, the concentration at half-maximal activity (AC50) was 1.27 µM (active) and 161 nM (active) in [2]; 83.6 nM (active) and 65.3 nM (active) in experiment [3]; 1.81 µM (active) in experiment [16]; 4.02 µM (active) and 458 nM (active) in [5]; 1.24 µM (active) and 200 nM (active) in experiment [6]; 260 nM (active) and 38 nM (active) in [7]. Moreover, the half-maximal activity concentration (AC50) in experiment [17] was 10 µM (active) and 6.25 µM (active); in experiment [8] it was 1.07 µM (active) and 98.3 nM (active); in experiment [9], 2.28 µM (active) and 310 nM (active); in [11] it was 931 nM (active) and 276 nM (active); in [12] it was 501 nM (active) and 6.78 nM (active).

Turning to `CC(CCC(=O)O)(c1ccc(O)cc1)c1ccc(O)cc1`, the compound was called inactive in [1], in experiment [2], in experiment [3], in [4], in [16] and in experiment [5]. In addition, the compound was classed as inactive in experiment [6], in experiment [17], in experiment [8], in experiment [18], in experiment [10] and in [12]. For the same compound, the outcome in experiment [13], in experiment [14] and in experiment [15] was inactive. In addition, the AC50 was 134000 nM (active) in experiment [5]; 46.6 µM (active) and 34.7 µM (active) in experiment [7]; 42.6 µM (active) and 13.2 µM (active) in experiment [9]; 17.4 µM (active) and 2.94 µM (active) in experiment [11]; 27.5 µM (active) in [12].

As for `Oc1ccccc1Cc1ccccc1O`, the compound was classed as inactive in [1], in [2], in experiment [4], in experiment [6], in experiment [19] and in experiment [15]. For the same compound, the AC50 in experiment [2] was 26.9 µM (active); in experiment [3], 8.23 µM (active) and 7.6 µM (active); in [5] it was 58.4 µM (active) and 100 µM (active); in experiment [6], 7.64 µM (active); in experiment [7], 27.3 µM (active) and 8.24 µM (active); in [8] it was 26.5 µM (active) and 7.86 µM (active). Moreover, the concentration at half-maximal activity (AC50) is 29.1 µM (active) and 18.2 µM (active) in experiment [9]; 26.9 µM (active) and 8.47 µM (active) in experiment [11]; 27 µM (active) and 10.5 µM (active) in experiment [12]; 43.4 µM (active) and 30.3 µM (active) in experiment [13]; 58.3 µM (active) and 34.4 µM (active) in experiment [14].
